# Values joined by “and” are separate entries in the source; they are usually repeats but may differ in a detail not shown here. Equal entries are not always repeated. About 2,000 (36%) of roughly 5,500 compounds were called active. Inconclusive results (about 18%) are left out. No stated cut-off is given here; in the data, active means normalized growth mostly below about 0.91 (no sharp cut-off); inconclusive means no clear call, values can overlap the other calls; inactive means mostly above about 0.92. The list shows a part of the results.
# Assay: chemical genetic growth profiling, strain panel (AID 1159580);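 further: tested at 20 µM; growth read once vehicle control cultures reached saturation at 30 °C; 1 = growth at the plate median or of vehicle wells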
# Conditions: S. cerevisiae deletion strains, growth OD
compound,measurement,setting,value
C=C[C@@](C)(O)CCC1C(=C)CCC2[C@@](C)(CO)CCC[C@]12C (stereo partly drawn),normalized growth,"locus YAL021C, strain ccr4, stronger effect = lower value",0.994 (inactive)
same,normalized growth,"locus YAL026C, strain drs2, stronger effect = lower value",0.972 (inactive)
same,normalized growth,"locus YAL030W, strain snc1, stronger effect = lower value",1.07 (inactive)
same,normalized growth,"locus YBL061C, strain skt5, stronger effect = lower value",1.06 (inactive)
same,normalized growth,"locus YBR009C, strain hhf1, stronger effect = lower value",0.925 (inactive)
same,normalized growth,"locus YBR021W, strain FUR4, stronger effect = lower value",0.772 (active)
same,normalized growth,"locus YBR023C, strain chs3, stronger effect = lower value",1.02 (inactive)
same,normalized growth,"locus YBR171W, strain sec66, stronger effect = lower value",1.08 (inactive)
same,normalized growth,"locus YBR229C, strain ROT2, stronger effect = lower value",1.06 (inactive)
same,normalized growth,"locus YBR231C, strain swc5, stronger effect = lower value",1.12 [resistant] (active)
same,normalized growth,"locus YBR279W, strain paf1, stronger effect = lower value",0.997 (inactive)
same,normalized growth,"locus YCL011C, strain gbp2, stronger effect = lower value",1.02 (inactive)
same,normalized growth,"locus YCL016C, strain dcc1, stronger effect = lower value",0.974 (inactive)
same,normalized growth,"locus YCL029C, strain bik1, stronger effect = lower value",0.972 (inactive)
same,normalized growth,"locus YCL061C, strain MRC1, stronger effect = lower value",0.963 (inactive)
same,normalized growth,"locus YCL069W, strain vba3, stronger effect = lower value",1.03 (inactive)
same,normalized growth,"locus YCR088W, strain abp1, stronger effect = lower value",1.06 (inactive)
same,normalized growth,"locus YDL005C, strain med2, stronger effect = lower value",1.05 (inactive)
same,normalized growth,"locus YDL035C, strain GPR1, stronger effect = lower value",0.794 (active)
same,normalized growth,"locus YDL040C, strain nat1, stronger effect = lower value",1.08 [resistant] (active)
same,normalized growth,"locus YDL074C, strain BRE1, stronger effect = lower value",0.982 (inactive)
same,normalized growth,"locus YDL101C, strain DUN1, stronger effect = lower value",1.05 (inactive)
same,normalized growth,"locus YDL134C, strain PPH21, stronger effect = lower value",0.979 (inactive)
same,normalized growth,"locus YDL185W, strain tfp1, stronger effect = lower value",1.02 (inactive)
same,normalized growth,"locus YDL192W, strain arf1, stronger effect = lower value",0.989 (inactive)
same,normalized growth,"locus YDR001C, strain nth1, stronger effect = lower value",1.08 [resistant] (active)
same,normalized growth,"locus YDR069C, strain doa4, stronger effect = lower value",1.05 (inactive)
same,normalized growth,"locus YDR101C, strain arx1, stronger effect = lower value",0.915 (active)
same,normalized growth,"locus YDR137W, strain rgp1, stronger effect = lower value",0.758 (active)
same,normalized growth,"locus YDR150W, strain NUM1, stronger effect = lower value",1.09 (inactive)
same,normalized growth,"locus YDR159W, strain sac3, stronger effect = lower value",0.997 (inactive)
same,normalized growth,"locus YDR162C, strain NBP2, stronger effect = lower value",0.84 (inactive)
same,normalized growth,"locus YDR195W, strain ref2",1.25 [resistant] (active)
same,normalized growth,"locus YDR297W, strain sur2, stronger effect = lower value",1.04 (inactive)
same,normalized growth,"locus YDR318W, strain mcm21, stronger effect = lower value",0.99 (inactive)
same,normalized growth,"locus YDR334W, strain swr1, stronger effect = lower value",1.1 [resistant] (active)
same,normalized growth,"locus YDR335W, strain msn5, stronger effect = lower value",0.982 (inactive)
same,normalized growth,"locus YDR388W, stronger effect = lower value",1.02 (inactive)
same,normalized growth,"locus YDR392W, strain spt3, stronger effect = lower value",0.833 (inactive)
same,normalized growth,"locus YDR502C, strain sam2, stronger effect = lower value",0.985 (inactive)
same,normalized growth,"locus YEL003W, strain gim4, stronger effect = lower value",0.948 (inactive)
same,normalized growth,"locus YEL037C, strain rad23, stronger effect = lower value",1.05 (inactive)
same,normalized growth,"locus YEL061C, strain CIN8 (second series), stronger effect = lower value",1.07 (inactive)
same,normalized growth,"locus YEL061C, strain CIN8, stronger effect = lower value",1.07 (inactive)
same,normalized growth,"locus YER015W, strain faa2, stronger effect = lower value",1 (inactive)
same,normalized growth,"locus YER016W, strain bim1, stronger effect = lower value",1.05 (inactive)
same,normalized growth,"locus YER110C, stronger effect = lower value",1.06 (inactive)
same,normalized growth,"locus YER111C, strain swi4, stronger effect = lower value",1.07 (inactive)
same,normalized growth,"locus YER155C, strain BEM2 (second series), stronger effect = lower value",1.22 [resistant] (active)
same,normalized growth,"locus YER155C, strain BEM2, stronger effect = lower value",1.09 [resistant] (active)
same,normalized growth,"locus YER167W, strain BCK2, stronger effect = lower value",1.01 (inactive)
same,normalized growth,"locus YFR010W, strain ubp6, stronger effect = lower value",1.07 (inactive)
same,normalized growth,"locus YGL078C, strain dbp3, stronger effect = lower value",0.871 (active)
same,normalized growth,"locus YGL086W, strain mad1, stronger effect = lower value",1 (inactive)
same,normalized growth,"locus YGL167C, strain pmr1, stronger effect = lower value",1.06 (inactive)
same,normalized growth,"locus YGL173C, strain kem1, stronger effect = lower value",0.913 (inactive)
same,normalized growth,"locus YGL227W, strain vid30, stronger effect = lower value",1.06 (inactive)
same,normalized growth,"locus YGL240W, strain doc1, stronger effect = lower value",0.974 (inactive)
same,normalized growth,"locus YGL248W, strain PDE1, stronger effect = lower value",0.982 (inactive)
same,normalized growth,"locus YGL253W, strain hxk2, stronger effect = lower value",1.02 (inactive)
same,normalized growth,"locus YGR078C, strain PAC10, stronger effect = lower value",1.02 (inactive)
same,normalized growth,"locus YGR135W, strain pre9, stronger effect = lower value",0.992 (inactive)
same,normalized growth,"locus YGR252W, strain gcn5, stronger effect = lower value",0.92 (inactive)
same,normalized growth,"locus YHR013C, strain ard1, stronger effect = lower value",1.11 (inactive)
same,normalized growth,"locus YHR027C, strain rpn1, stronger effect = lower value",1.02 (inactive)
same,normalized growth,"locus YHR030C, strain SLT2, stronger effect = lower value",1.09 [resistant] (active) and 0.872 (inactive)
same,normalized growth,"locus YHR079C, strain IRE1 (second series), stronger effect = lower value",1.05 (inactive)
same,normalized growth,"locus YHR079C, strain IRE1, stronger effect = lower value",0.862 (inactive)
same,normalized growth,"locus YHR094C, strain hxt1, stronger effect = lower value",1.04 (inactive)
same,normalized growth,"locus YHR129C, strain ARP1, stronger effect = lower value",1.05 (inactive)
same,normalized growth,"locus YHR142W, strain chs7, stronger effect = lower value",1.01 (inactive)
same,normalized growth,"locus YHR200W, strain rpn10, stronger effect = lower value",1.02 (inactive)
same,normalized growth,"locus YIL066C, strain RNR3, stronger effect = lower value",0.996 (inactive)
same,normalized growth,"locus YIL073C, strain SPO22, stronger effect = lower value",1.01 (inactive)
same,normalized growth,"locus YIL125W, strain kgd1, stronger effect = lower value",0.973 (inactive)
same,normalized growth,"locus YIR030C, strain dcg1, stronger effect = lower value",1.05 (inactive)
same,normalized growth,"locus YJL092W, strain hpr5, stronger effect = lower value",1.02 (inactive)
same,normalized growth,"locus YJL095W, strain BCK1 (second series), stronger effect = lower value",1.07 (inactive)
same,normalized growth,"locus YJL095W, strain BCK1, stronger effect = lower value",1.02 (inactive) and 0.886 (inactive)
same,normalized growth,"locus YJL115W, strain asf1, stronger effect = lower value",1.07 (inactive)
same,normalized growth,"locus YJL129C, strain trk1, stronger effect = lower value",1.02 (inactive)
same,normalized growth,"locus YJL134W, strain LCB3, stronger effect = lower value",1.07 (inactive)
same,normalized growth,"locus YJL154C, strain vps35, stronger effect = lower value",1.09 [resistant] (active)
same,normalized growth,"locus YJL164C, strain tpk1, stronger effect = lower value",0.963 (inactive)
same,normalized growth,"locus YJL166W, strain qcr8, stronger effect = lower value",0.968 (inactive)
same,normalized growth,"locus YJL168C, strain set2, stronger effect = lower value",1.07 (inactive)
same,normalized growth,"locus YJL187C, strain SWE1 (second series), stronger effect = lower value",0.995 (inactive)
same,normalized growth,"locus YJL187C, strain SWE1, stronger effect = lower value",1.01 (inactive)

# — PubChem BioAssay AID1159580 (chemical genetic matrix, 2015)
